Experimental data reported in PubChem BioAssay AID1159580 (chemical genetic matrix, 2015).
Among all 5,500 compounds or so, about 2,000 (36%) were called active. Another 18% or so got no clear call; they are omitted. No stated cut-off is given here; in the data, active means normalized growth mostly below about 0.91 (no sharp cut-off); inconclusive means no clear call, values can overlap the other calls; inactive means mostly above about 0.92. Some of the results follow.

Test: chemical genetic growth profiling, strain panel (AID 1159580);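 further: tested at 20 µM; growth read once vehicle control cultures reached saturation at 30 °C; 1 = growth at the plate median or of vehicle wells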
Conditions: growth OD

Measured: normalized growth

COC(=O)Oc1ccccc1C(=O)O
inactive: S. cerevisiae deletion strains, locus YAL013W, strain DEP1, stronger effect = lower value 1.02 | S. cerevisiae deletion strains, locus YBR021W, strain FUR4, stronger effect = lower value 0.976 | S. cerevisiae deletion strains, locus YBR229C, strain ROT2, stronger effect = lower value 1.01 | S. cerevisiae deletion strains, locus YCL029C, strain bik1, stronger effect = lower value 1.01 | S. cerevisiae deletion strains, locus YDL035C, strain GPR1, stronger effect = lower value 0.995 | S. cerevisiae deletion strains, locus YDL074C, strain BRE1, stronger effect = lower value 1.04 | S. cerevisiae deletion strains, locus YDL101C, strain DUN1, stronger effect = lower value 1.02 | S. cerevisiae deletion strains, locus YDL134C, strain PPH21, stronger effect = lower value 0.991 | S. cerevisiae deletion strains, locus YDL185W, strain tfp1, stronger effect = lower value 1.01 | S. cerevisiae deletion strains, locus YDL192W, strain arf1, stronger effect = lower value 1.02 | S. cerevisiae deletion strains, locus YDR101C, strain arx1, stronger effect = lower value 1.01 | S. cerevisiae deletion strains, locus YDR162C, strain NBP2, stronger effect = lower value 0.99 | S. cerevisiae deletion strains, locus YDR318W, strain mcm21, stronger effect = lower value 1.01 | S. cerevisiae deletion strains, locus YDR388W, stronger effect = lower value 1.01 | S. cerevisiae deletion strains, locus YDR502C, strain sam2, stronger effect = lower value 1.01 | S. cerevisiae deletion strains, locus YEL061C, strain CIN8, stronger effect = lower value 1.01 | S. cerevisiae deletion strains, locus YER110C, stronger effect = lower value 1.03 | S. cerevisiae deletion strains, locus YER155C, strain BEM2, stronger effect = lower value 1.01 | S. cerevisiae deletion strains, locus YER167W, strain BCK2, stronger effect = lower value 1.01 | S. cerevisiae deletion strains, locus YGL078C, strain dbp3, stronger effect = lower value 1.01 | S. cerevisiae deletion strains, locus YGL086W, strain mad1, stronger effect = lower value 1.01 | S. cerevisiae deletion strains, locus YGL248W, strain PDE1, stronger effect = lower value 1.01 | S. cerevisiae deletion strains, locus YGR135W, strain pre9, stronger effect = lower value 1.01 | S. cerevisiae deletion strains, locus YGR252W, strain gcn5, stronger effect = lower value 1.01 | S. cerevisiae deletion strains, locus YHR030C, strain SLT2, stronger effect = lower value 1.01 | S. cerevisiae deletion strains, locus YHR079C, strain IRE1 (second series), stronger effect = lower value 1.01 | S. cerevisiae deletion strains, locus YHR094C, strain hxt1, stronger effect = lower value 1.02 | S. cerevisiae deletion strains, locus YHR129C, strain ARP1, stronger effect = lower value 1.01 | S. cerevisiae deletion strains, locus YHR200W, strain rpn10, stronger effect = lower value 1.02 | S. cerevisiae deletion strains, locus YIL066C, strain RNR3, stronger effect = lower value 0.987 | S. cerevisiae deletion strains, locus YIL073C, strain SPO22, stronger effect = lower value 1.03 | S. cerevisiae deletion strains, locus YIL125W, strain kgd1, stronger effect = lower value 1.02 | S. cerevisiae deletion strains, locus YIR030C, strain dcg1, stronger effect = lower value 1.01 | S. cerevisiae deletion strains, locus YJL095W, strain BCK1, stronger effect = lower value 1.05 | S. cerevisiae deletion strains, locus YJL134W, strain LCB3, stronger effect = lower value 1.01 | S. cerevisiae deletion strains, locus YJL168C, strain set2, stronger effect = lower value 1.03 | S. cerevisiae deletion strains, locus YJL187C, strain SWE1 (second series), stronger effect = lower value 1.02 | S. cerevisiae deletion strains, locus YJR043C, strain POL32, stronger effect = lower value 0.983 | S. cerevisiae deletion strains, locus YKL009W, strain mrt4, stronger effect = lower value 1.01 | S. cerevisiae deletion strains, locus YKL068W, stronger effect = lower value 1 | S. cerevisiae deletion strains, locus YKL085W, strain MDH1 (second series), stronger effect = lower value 1.01 | S. cerevisiae deletion strains, locus YKL085W, strain MDH1, stronger effect = lower value 1.01 | S. cerevisiae deletion strains, locus YKL190W, strain CNB1, stronger effect = lower value 1.02 | S. cerevisiae deletion strains, locus YKR001C, strain vps1, stronger effect = lower value 1.01 | S. cerevisiae deletion strains, locus YLR039C, strain RIC1, stronger effect = lower value 1.02 | S. cerevisiae deletion strains, locus YLR058C, strain SHM2, stronger effect = lower value 1.01 | S. cerevisiae deletion strains, locus YLR102C, strain apc9, stronger effect = lower value 1.02 | S. cerevisiae deletion strains, locus YLR262C, strain YPT6, stronger effect = lower value 1.04 | S. cerevisiae deletion strains, locus YLR268W, strain sec22, stronger effect = lower value 1.02 | S. cerevisiae deletion strains, locus YLR330W, strain CHS5, stronger effect = lower value 1.01 | S. cerevisiae deletion strains, locus YLR342W, strain FKS1 (second series), stronger effect = lower value 0.995 | S. cerevisiae deletion strains, locus YLR371W, strain rom2, stronger effect = lower value 1.02 | S. cerevisiae deletion strains, locus YLR418C, strain cdc73, stronger effect = lower value 1.06 | S. cerevisiae deletion strains, locus YML016C, strain PPZ1, stronger effect = lower value 0.999 | S. cerevisiae deletion strains, locus YML032C, strain rad52, stronger effect = lower value 1.01 | S. cerevisiae deletion strains, locus YML124C, strain tub3, stronger effect = lower value 1.01 | S. cerevisiae deletion strains, locus YMR078C, strain ctf18, stronger effect = lower value 1.02 | S. cerevisiae deletion strains, locus YMR223W, strain ubp8, stronger effect = lower value 1.01 | S. cerevisiae deletion strains, locus YMR263W, strain SAP30, stronger effect = lower value 1.03 | S. cerevisiae deletion strains, locus YMR307W, strain GAS1, stronger effect = lower value 1.06 | S. cerevisiae deletion strains, locus YNL067W, strain RPL9B, stronger effect = lower value 1.07 | S. cerevisiae deletion strains, locus YNL128W, strain TEP1, stronger effect = lower value 1.02 | S. cerevisiae deletion strains, locus YNL153C, strain GIM3, stronger effect = lower value 1.03 | S. cerevisiae deletion strains, locus YNL233W, strain BNI4, stronger effect = lower value 1.01 | S. cerevisiae deletion strains, locus YNL250W, strain rad50, stronger effect = lower value 1.04 | S. cerevisiae deletion strains, locus YNL271C, strain bni1, stronger effect = lower value 1.02 | S. cerevisiae deletion strains, locus YNL298W, strain CLA4, stronger effect = lower value 1.02 | S. cerevisiae deletion strains, locus YNL307C, strain MCK1, stronger effect = lower value 1.02 | S. cerevisiae deletion strains, locus YNR052C, strain pop2, stronger effect = lower value 1.02 | S. cerevisiae deletion strains, locus YOL012C, strain htz1 0.797 | S. cerevisiae deletion strains, locus YOL147C, strain pex11, stronger effect = lower value 1.02 | S. cerevisiae deletion strains, locus YOR061W, strain CKA2, stronger effect = lower value 1.01 | S. cerevisiae deletion strains, locus YOR069W, strain VPS5, stronger effect = lower value 1.01 | S. cerevisiae deletion strains, locus YOR136W, strain idh2, stronger effect = lower value 1.02 | S. cerevisiae deletion strains, locus YOR144C, strain elg1, stronger effect = lower value 1.02 | S. cerevisiae deletion strains, locus YOR184W, strain ser1, stronger effect = lower value 1.02 | S. cerevisiae deletion strains, locus YOR316C, strain cot1, stronger effect = lower value 1.02 | S. cerevisiae deletion strains, locus YPL241C, strain CIN2, stronger effect = lower value 1 | S. cerevisiae deletion strains, locus YPR119W, strain clb2, stronger effect = lower value 1.02 | S. cerevisiae deletion strains, locus YPR141C, strain kar3, stronger effect = lower value 1.03 | S. cerevisiae deletion strains, locus YPR163C, strain tif3, stronger effect = lower value 1.01 | S. cerevisiae deletion strains, locus YPR167C, strain met16, stronger effect = lower value 1.01 | S. cerevisiae deletion strains, strain wtn01, stronger effect = lower value 1.01 | S. cerevisiae strains, strain wild type, stronger effect = lower value 1.02
